Reference: the supplement of paper PMC6555819

Tests used:
Assay in all cases: PBM binding z-score (relative to random genomic background probes); higher = stronger binding; sequences stand for … in GC…GCGATTGACAGCGTAGAATGAAGG
[1] = test system: FXR:RXRa (NR concentration 270 nM, RXRa partner concentration 90 nM)
Method in brief: (§1)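 Random background probes are the reference for binding z-scores. These scores derive from regression-normalized fluorescence on custom Agilent 4×180K protein-binding microarrays incubated 1 h with ligand-free nuclear receptor dimers. Binding was detected with antibodies against each partner (one per run).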

[2] = test system: LXRa:RXRa (NR concentration 270 nM, RXRa partner concentration 90 nM)
Method in brief: as §1

[3] = test system: LXRa homodimer (NR concentration 270 nM)
Method in brief: as §1

[4] = test system: LXRb:RXRa (NR concentration 270 nM, RXRa partner concentration 90 nM)
Method in brief: as §1

[5] = test system: LXRb homodimer (NR concentration 270 nM)
Method in brief: as §1

[6] = test system: PPARa:RXRa (NR concentration 270 nM, RXRa partner concentration 90 nM)
Method in brief: as §1

[7] = test system: PPARg:RXRa (NR concentration 180 nM, RXRa partner concentration 90 nM)
Method in brief: as §1

[8] = test system: PPARg:RXRa 270nM:90nM, anti-RXR (NR concentration 270 nM, RXRa partner concentration 90 nM)
Method in brief: as §1

[9] = test system: PPARg:RXRa 30nM:10nM, anti-RXR (NR concentration 30 nM, RXRa partner concentration 10 nM)
Method in brief: as §1

[10] = test system: PPARg:RXRa 90nM:30nM, anti-RXR (NR concentration 90 nM, RXRa partner concentration 30 nM)
Method in brief: as §1

Sequence | PBM binding z-score [1] | PBM binding z-score [2] | PBM binding z-score [3] | PBM binding z-score [4] | PBM binding z-score [5] | PBM binding z-score [6] | PBM binding z-score [7] | PBM binding z-score [8] | PBM binding z-score [9] | PBM binding z-score [10]
CGGCCTAGGTCAGGGCCAGTATAGGAGGAACGTT | 1.39 | 0.731 | -0.463 | 0.402 | -1.29 | 1.83 | 0.691 | 0.462 | -0.446 | 0.244
ATCTCTAGGTAACTAGTTCAGTGAAAGAGAGGAC | 0.133 | 0.11 | -0.0189 | 0.143 | 0.75 | 0.794 | 0.87 | 0.974 | 0.417 | 0.722
ATACCAAGGTGATCGTGAGGTCCTTGATACTAAC | 0.569 | -0.0765 | -0.204 | 0.177 | -0.319 | 0.562 | 0.44 | 0.0314 | -0.102 | -0.134
CGTCCAAGGTCAGCGAGGTCAGTGAATGCCGAGT | 6.31 | 5.26 | 1.83 | 4.28 | 0.00119 | 5 | 3.79 | 4.78 | 0.896 | 3.3
ATCGGAAGGTCGAAGGTGAGTATACCCACCCGAA | 2.14 | 1.54 | -0.0479 | 1.23 | -0.0206 | 3.18 | 3.05 | 3.84 | 1.55 | 3.07
TCTAGATGGTCACGGAGGTCACACACGACGGGTA | 3.7 | 3.91 | 2.8 | 3.49 | 0.481 | 4.04 | 3.59 | 4.36 | 3.7 | 4.04
CCTCCTAGGTCATGGTCAGCTAATCTACAGTATG | 3.85 | 2.79 | 0.804 | 2.24 | 0.0954 | 3.8 | 2.72 | 2.89 | 0.958 | 2.09
GGAACGAGGGCAAAGTTGCTAGCATCTGTCGACG | 0.659 | 0.547 | -0.512 | 0.42 | -0.761 | 2.65 | 3.83 | 5.03 | 2.76 | 5.06
AATACAGGGTCACTAGGCCAGTGTAGGTACGAAT | 5.94 | 5.39 | 1.08 | 3.91 | 0.765 | 5.69 | 7.83 | 6.59 | 3.05 | 5.85
CCTACTGAGCCATCAGGTCATTGATATCAACGTT | 1.58 | 1.47 | 2.08 | 2.26 | 0.649 | 1.79 | 0.302 | 0.843 | 0.137 | 0.472
GCTCAGAGGACAAGGTCAGAGCTTTGTCCGTAGA | 1.98 | 1.73 | -0.421 | 1.27 | -0.977 | 2.37 | 0.282 | 0.936 | -0.588 | 0.0916
CAAACTAGGTTACCGGAAGGTCAAAGTCCGCATG | 4.06 | 5.04 | 4.5 | 4.05 | 1.13 | 4.85 | 6.22 | 5.55 | 2.78 | 4.83
ATCTCTAGGTAAAAGTCCAGTGAATCCCGAGGAT | 0.192 | 0.0512 | -0.0646 | -0.297 | 0.61 | 0.598 | 1.24 | 3.02 | 1.28 | 2.94
AGTCCAAGTTCATCTAGGTAACGTAAGATATGCT | 3.42 | 3.23 | 1.19 | 1.62 | 0.287 | 2.59 | 1.45 | 1.61 | 0.523 | 0.991
TCATATAGATAATACAGGTGAAAGTCGGCATCTA | 1.28 | 0.946 | 0.247 | 1.08 | 0.215 | 1.53 | 1.36 | 2.47 | 4.31 | 3.51
AGACTGAGGTTATACGTAGATCAGGGAAGAAAGT | 1.99 | 2 | 0.184 | 1.55 | -0.196 | 2.58 | 0.936 | 0.937 | 0.367 | 0.756
ACTAGCAGGCGAAGTTTGGGTCACTCAAACAAAG | -0.1 | -0.222 | -0.509 | 0.307 | -0.961 | 1.22 | -0.19 | 0.0876 | -0.449 | -0.106
ATATGTCGGTTACATCCGGGTCATTCAGGCTATG | 1.65 | 2.86 | 1.27 | 1.92 | 0.559 | 2.79 | 1.55 | 1.48 | 0.573 | 1.09
CTTGCTAGGTCATGGTCAGCTAATCTACAGTATG | 3.63 | 2.86 | 0.466 | 1.66 | -0.00744 | 3.61 | 3.05 | 3.54 | 1.34 | 2.35
TATACAGGGTCAAAGGACAGAGTACGAATGTCGA | 7.39 | 6.09 | 2.79 | 4.85 | 2.96 | 6.24 | 7.83 | 6.55 | 4.83 | 5.84
CAAACTAGGTCATGAGGTCAAAGTCCGCTTCCCG | 6.96 | 6.16 | 5.21 | 4.92 | 1.82 | 6.48 | 9.89 | 8.16 | 6.58 | 8.76
ATCTCTAGGTAAAGATAGTACAGTGAATGCAAAT | 0.368 | 1.08 | 0.357 | 0.211 | 0.424 | 0.263 | 1.13 | 0.762 | 0.819 | 0.761
CCGACTAGGGCAGAAAGGTTACCATACCATCCGG | 0.259 | 0.701 | 0.0905 | 0.925 | -0.912 | 2.11 | 1.79 | 2.27 | 0.723 | 1.86
ATATGTAGGTTAGCTGGGGTCATTCATACTAGGC | 4.61 | 5.73 | 3.67 | 5.14 | 1.97 | 5.1 | 5.98 | 5.23 | 3.12 | 4.83
